# Results as given in the supplement of paper PMC10105736.
# Unmarked numbers belong to inactive results.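 The calls were made as follows: active = MAPPIT score above the 99th percentile of random reference set scores in the same batch; inactive = at or below it.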
# Experiments:
# Assay in all cases: MAPPIT interaction score (arbitrary units); higher = stronger binary interaction signal, active = hit call of the paper
# CG17598 = details: MAPPIT configuration: N-N; pair source set: Lit-BM-16
# CG17770 = details: pair source set: RRS
# CG17217 = details: MAPPIT configuration: N-N; pair source set: Finley_Y2H
# PIG-T = details: MAPPIT configuration: N-N; pair source set: DPIM
# Prosalpha6T = details: pair source set: Lit-BM-16
# Prosbeta3 = details: MAPPIT configuration: N-C; pair source set: Lit-BM-16
# Rpt2 = details: pair source set: Lit-BM-16
# Rpt4 = details: pair source set: Lit-BM-16
# CG17162 = details: MAPPIT configuration: N-C; pair source set: screen_4
# CG17224 = details: MAPPIT configuration: N-N; pair source set: Finley_Y2H
# 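Also: HEK293T cells with Epo stimulation, STAT-responsive firefly luciferase reporter, fold induction versus unstimulated cells divided by the larger fold induction of two negative controls lacking either bait or prey.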
binder,measurement,setting,value
Rab2 (protein) MSYAYLFKYIIIGDTGVGKSCLLLQFTDKRFQPVHDLTIGVEFGARMITIDGKQIKLQIWDTAGQEAFRSITRSYYRGAAGALLVYDITRRETFNHLTTWLEDARQHSNSNMVIMLIGNKSDLDSRREVKKEEGEAFAREHGLVFMETSARTAANVEEAFINTAKEIYEKIQEGVFDINNEANGIKIGQQHSPTNPSLPGAGGAAGAANSGCC,MAPPIT interaction score,CG17598,1.18
Rtf1 (protein) MGKRRTQSLIDSNSSDSDSESETNLESDLMSLAKKRKKPQTAAKSSSRSDSDSDWANNKAGAPSSKKKKRQKPSRDSSSSESNWDDDSQDERQPARQSPAQTQQEHKPPEQASQPAQLSEQEEGEVSDSDSDKSKSNSSSSGSDSSSSSSSSDSEFDDGFDDDLMGDDEDRRRLNGLSEKERETEIYKRIEQREIMRTRWEIERKLKLARRGEKNQEKSKNKGERAKKKKEKREKKARKAREAQAPLPTQASTSTLLDVEPKPSNEVRSASPLSTPALNRDAASTSAAVASIMPDDAASSAGVSDYFDHKERSKERKKNVEANKTDDKRSNAMALLKAKREGKAKREEEEAKRMAEKDRDDDKEELDSVSGCKSAVKLKASEIYSDDSGSSDWDEEEKPAGKRSRSNSSKASSESEDEEKAPQRPVFITTREDLNKLRLSRYKMERFVNLPIFESTVLNCFVRISIGNNGQKPVYRVAEIVGVVETGKIYSLGTTRTNRGLRLKHGTQERVFRLEFISNQEFTENEFNKWNEVCQQSHVQMPTIDLIAIKQNDIKKALNYEFKDEDVDKIVEEKNRFRNRPTNYAMKKTCLMKERDAAMLRGDYDIAQDLGQQIDELENRASELDKRRSHTLNLISYINDRNRKKNVEDAEKAILEEARANKGLKISDPFTRRITQPRMGFKGAKKDEDDMQLAPLPPPPPGKKRPNEAGTSSASVRSTDSKDYSLYSLHDFDIDLDVPLPVNTNSVPKPASKPAETVSKRSLNLEDYKKKRGLI,MAPPIT interaction score,CG17770; MAPPIT configuration: N-C,0.216
same,MAPPIT interaction score,CG17770; MAPPIT configuration: N-N,-0.281
Prosalpha2 (protein) MATERYSFSLTTFSPSGKLVQLEYALAAVSGGAPSVGIIASNGVVIATENKHKSPLYEQHSVHRVEMIYNHIGMVYSGMGPDYRLLVKQARKIAQTYYLTYKEPIPVSQLVQRVATLMQEYTQSGGVRPFGVSLLICGWDNDRPYLYQSDPSGAYFAWKATAMGKNAVNGKTFLEKRYSEDLELDDAVHTAILTLKEGFEGKMTADNIEIGICDQNGFQRLDPASIKDYLASIP,MAPPIT interaction score,CG17217,1.84
same,MAPPIT interaction score,PIG-T,0.383
same,MAPPIT interaction score,Prosalpha6T; MAPPIT configuration: N-C,2.29
same,MAPPIT interaction score,Prosalpha6T; MAPPIT configuration: N-N,-0.206
same,MAPPIT interaction score,Prosbeta3,1.69
same,MAPPIT interaction score,Rpt2; MAPPIT configuration: N-C,-1.15
same,MAPPIT interaction score,Rpt2; MAPPIT configuration: N-N,0.523
same,MAPPIT interaction score,Rpt4; MAPPIT configuration: N-C,0.723
same,MAPPIT interaction score,Rpt4; MAPPIT configuration: N-N,-0.155
TrxT (protein) MVYPVRNKDDLDQQLILAEDKLVVIDFYADWCGPCKIIAPKLDELAHEYSDRVVVLKVNVDENEDITVEYNVNSMPTFVFIKGGNVLELFVGCNSDKLAKLMEKHAGVYTDEAADVKAVHIDGECIVDLTAESSESDNDNNNVNEVSAHDENAVLEH,MAPPIT interaction score,CG17162,1.51
B-H1 (protein) MKDSMSILTQTPSEPNAAHPQLHHHLSTLQQQHHQHHLHYGLQPPAVAHSIHSTTTMSSGGSTTTASGIGKPNRSRFMINDILAGSAAAAFYKQQQHHQQLHHHNNNNNSGSSGGSSPAHSNNNNNINGDNCEASNVAGVGVLPSALHHPQPHPPTHPHTHPHALMHPHGKLGHFPPTAGGNGLNVAQYAAAMQQHYAAAAAAAAARNNAAAAAAAAAAAAAAGVAAPPVDGGVDGGVGLAPPAGGDLDDSSDYHEENEDCDSGNMDDHSVCSNGGKDDDGNSVKSGSTSDMSGLSKKQRKARTAFTDHQLQTLEKSFERQKYLSVQERQELAHKLDLSDCQVKTWYQNRRTKWKRQTAVGLELLAEAGNFAAFQRLYGGSPYLGAWPYAAAAGAAHGATPHTNIDIYYRQAAAAAAMQKPLPYNLYAGVPSVGVGVGVGVGPAPFSHLSASSSLSSLSSYYQSAAAAASAANPGGPHPVAPPPSVGGGSPPSGLVKPIPAHSASASPPPRPPSTPSPTLNPGSPPGRSVDSCSQSDDEDQIQV,MAPPIT interaction score,CG17162,4.06 (active)
Ddc (protein) MSHIPISNTIPTKQTDGNGKANISPDKLDPKVSIDMEAPEFKDFAKTMVDFIAEYLENIRERRVLPEVKPGYLKPLIPDAAPEKPEKWQDVMQDIERVIMPGVTHWHSPKFHAYFPTANSYPAIVADMLSGAIACIGFTWIASPACTELEVVMMDWLGKMLELPAEFLACSGGKGGGVIQGTASESTLVALLGAKAKKLKEVKELHPEWDEHTILGKLVGYCSDQAHSSVERAGLLGGVKLRSVQSENHRMRGAALEKAIEQDVAEGLIPFYAVVTLGTTNSCAFDYLDECGPVGNKHNLWIHVDAAYAGSAFICPEYRHLMKGIESADSFNFNPHKWMLVNFDCSAMWLKDPSWVVNAFNVDPLYLKHDMQGSAPDYRHWQIPLGRRFRALKLWFVLRLYGVENLQAHIRRHCNFAKQFGDLCVADSRFELAAEINMGLVCFRLKGSNERNEALLKRINGRGHIHLVPAKIKDVYFLRMAICSRFTQSEDMEYSWKEVSAAADEMEQEQ,MAPPIT interaction score,CG17224,0.0861
